Records with an inconclusive call do not appear. Activity calls are given as the source filed them. Rule for the calls, unless noted: active = hit-call score of the fitted dose curve at least 0.9, where 1 is the maximum; inconclusive = response in the unintended direction; inactive = score below 0.9.
Assays:
[1] = tested on: SRY-box transcription factor 17 (SOX17) Protein Expression, Deisenroth Lab, SOX17 (gene 64321); assay: CCTE_Deisenroth_DEVTOX-GLR_Pluri_SOX17: CCTE's DevTox GLR-Pluri Assay Evaluation of SRY-box transcription factor 17 (SOX17) Protein Expression, Deisenroth Lab (AID 2284427)
In short: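 RUES2-GLR human pluripotent cells were seeded 24 h, then differentiated 48 h in defined media with two chemical exposures 24 h apart (10-point series, 1 nM - 200 uM). Fixed, nuclear-stained cells were imaged; %SOX17+ cells minus 0.2% DMSO control reported.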

[2] = tested on: SRY-box transcription factor 2 (SOX2) Protein Expression, Deisenroth Lab, SOX2 (gene 6657); assay: CCTE_Deisenroth_DEVTOX-GLR_Pluri_SOX2: CCTE's DevTox GLR-Pluri Assay Evaluation of SRY-box transcription factor 2 (SOX2) Protein Expression, Deisenroth Lab (AID 2284428; active = hit-call score of the fitted dose curve at least 0.9, where 1 is the maximum; inactive = score below 0.9)
In short: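 Human pluripotent RUES2-GLR cells were seeded 24 h, then differentiated 48 h in defined media with two chemical doses at 24-h intervals (10-point, 1 nM–200 uM). Nuclear-stained cells were imaged; SOX2+ cells/cell count gave percent change versus 0.2% DMSO control.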

[3] = tested on: Brachyury (BRA) Protein Expression, Deisenroth Lab, TBXT (gene 6862); assay: CCTE_Deisenroth_DEVTOX-GLR_Pluri_BRA: CCTE's DevTox GLR-Pluri Assay Evaluation of Brachyury (BRA) Protein Expression, Deisenroth Lab (AID 2284429)
In short: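 Percent BRA+ cells (BRA+ count over total cells) by high-content imaging of fixed RUES2-GLR cultures, corrected by 0.2% DMSO control. Cells received two doses over 48-hour differentiation, 1 nM–200 uM, n=4 experiments.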

[4] = CCTE_Deisenroth_DEVTOX-GLR_Pluri_CellCount: Viability Assessment in CCTE's DevTox GLR-Pluri Assay Evaluation of Total Cell Counts, Deisenroth Lab (AID 2284430; active = hit-call score of the fitted dose curve at least 0.9, where 1 is the maximum; inactive = score below 0.9)
In short: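 Cytotoxicity readout: fluorescent nuclei counts by high-content imaging, expressed as percent change relative to 0.2% DMSO. Human RUES2-GLR pluripotent line differentiated 48 h, dosed twice at 24-h intervals across 1 nM - 200 uM (10 points).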

Measured: AC50

CS(=O)(=O)OCCCCOS(C)(=O)=O
active: [1] 45.4 µM | [2] 2.44 µM | [3] 50.7 µM | [4] 20.1 µM

Source: PubChem BioAssay (EPA / NIEHS)
